High-throughput results as filed in PubChem.
This is a sample that favours compounds with a hit; in the whole collection about 10% have one here.
JMJD2A Tudor inh: qHTS Assay for Inhibitors of JMJD2A-Tudor Domain; AlphaScreen JMJD2A-Tudor / H3K4me3 peptide binding; Potency, µM (top dose mostly 114 µM), for the others: top-dose activity change, negative = inhibition, most hits filed as inhibitors; hit rate 4.4% among 390,000; AID 504339, 2011; further: potency means the concentration at half of the fitted maximal effect; on the % scale 0 is the no-effect control and ±100 the full control effect; nearly all actives have a fitted effect of over 50% in size
BAZ2B inh: qHTS Assay for Inhibitors of BAZ2B; hit rate 4.4% among 360,000; Bromodomain adjacent to zinc finger domain protein 2B (Homo sapiens), Q9UIF8; Potency, µM (top dose mostly 114 µM), for inactives: at the highest dose activity change, negative = inhibition, most hits filed as inhibitors; AID 504333, 2011; AlphaScreen BAZ2B-H3K14Ac peptide displacement; further: potency means the concentration at half of the fitted maximal effect; on the % scale 0 is the no-effect control and ±100 the full control effect; nearly all actives have a fitted effect of over 60% in size
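Inhibition is scored as reduced AlphaScreen emission. The BAZ2B/b-H3(5-23)K14Ac complex (50 nM each) in PBS pH 7.4, 0.01% Tween-20 meets compound (up to 110 uM) for 30 min at RT before bead addition.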
CtBP-E1A blk: qHTS Assay for Inhibitors of the CtBP/E1A Interaction. CtBP / adenovirus E1A interaction (AlphaScreen). AlphaScreen GST-E1A/His-CtBP binding, 1536-well; hits give low values. activity change, % (no concentration beside the values). hit rate 0.49% among 340,000; in the data active means activity change below about -65%; inconclusive means mostly about -30% to -63%; further: on the % scale 0 is the no-effect control and ±100 the full control effect
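Steps: dispense buffer (Tris pH 8.0, NaCl 300 mM, TCEP 1 mM, BSA, Tween 20); add 5X protein mix (GST-E1A, His-CtBP, 125 nM each); pin 23 nL compound; 2 h at 37 °C, dark; add 5X beads (50 ug/mL); 1 h; read.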
HP1b binding inh: HTS for Inhibitors of HP1-beta Chromodomain Interactions with Methylated Histone Tails; hit rate 0.56% among 390,000; Potency, µM (highest dose often 114 µM), for the others: top-dose activity change, negative = inhibition, most hits filed as inhibitors; AlphaScreen HP1-beta / biotin-H3K9me3 peptide binding; Chromobox protein homolog 1 (Homo sapiens), P83916; further: potency means the concentration at half of the fitted maximal effect; nearly all actives have a fitted effect of over 70% in size
Target sequence (P83916 whole entry, looked up): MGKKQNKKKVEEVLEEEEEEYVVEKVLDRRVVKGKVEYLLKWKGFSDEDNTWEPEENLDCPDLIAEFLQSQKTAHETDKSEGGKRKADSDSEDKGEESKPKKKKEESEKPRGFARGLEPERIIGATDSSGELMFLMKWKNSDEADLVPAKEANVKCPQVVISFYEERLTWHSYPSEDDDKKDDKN
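HP1-beta protein (50 nM final) preincubated 30 min at room temperature with biotinylated H3(1-18)K9me3 peptide (50 nM) in PBS pH 7.4, 0.01% Tween-20, then compound added for 30 min. AlphaScreen streptavidin donor/nickel chelate acceptor beads (10 ug/mL final), 30 min dark, luminescence read.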
Six1-Eya2 blk: qHTS Assay for Inhibitors of the Six1/Eya2 Interaction | AID 651725, 2012 | AlphaScreen GST-Six1/His-Eya2 binding, biochemical; hits give low values | Homeobox protein SIX1 (Homo sapiens) + Protein phosphatase EYA2 (Homo sapiens), … | activity change, % (no concentration beside the values) | hit rate 0.56% among 360,000; in the data active means activity change below about -65%; inconclusive means mostly about -30% to -63%; further: on the % scale 0 is the no-effect control and ±100 the full control effect
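Homogeneous AlphaScreen proximity assay pairing GST-Six1 with His-tagged Eya2 (added as 5X mix: 250 nM and 500 nM) in 50 mM Tris pH 8.0, 300 mM NaCl, 1 mM TCEP. Glutathione donor and nickel acceptor beads; 1 h, 37 °C, dark.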
G9a inh: qHTS Assay for Inhibitors of Histone Lysine Methyltransferase G9a | G9a H3K9 monomethylation, AlphaScreen, 2 h | Histone-lysine N-methyltransferase EHMT2 (Homo sapiens), Q96KQ7 | Potency, µM (highest dose often 102 µM), without a hit: top-dose activity, negative = inhibition, hits mostly inhibitors | hit rate 8.8% among 350,000 | AID 504332, 2011; further: potency means the concentration at half of the fitted maximal effect; on the % scale 0 is the no-effect control and ±100 the full control effect; nearly all actives have a fitted effect of over 75% in size
Target sequence (Q96KQ7 913-1193 limits assumed): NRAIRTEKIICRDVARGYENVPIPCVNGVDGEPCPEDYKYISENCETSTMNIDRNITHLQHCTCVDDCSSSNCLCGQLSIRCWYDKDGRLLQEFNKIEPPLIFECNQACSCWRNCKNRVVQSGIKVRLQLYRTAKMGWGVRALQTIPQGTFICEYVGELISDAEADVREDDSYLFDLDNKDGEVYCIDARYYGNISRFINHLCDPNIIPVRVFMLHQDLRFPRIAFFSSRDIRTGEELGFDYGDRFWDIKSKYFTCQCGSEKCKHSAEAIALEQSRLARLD
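Methyltransferase reactions run at room temperature for 2 h (20 nM enzyme, 500 nM biotin-H3K9 peptide, 20 uM SAM) after a 15 min compound preincubation; product detected by AlphaScreen beads and anti-H3K9me1 antibody.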
* marks the source's active call; other numbers are inactive results; [ ] = remark or other dose. Unless noted, the call rests on the fitted dose curve; in most records, active means well fitted inhibition curve with a large enough effect; inconclusive means small, poorly fitted or top-dose-only effect; inactive means no such curve, though single readings can be large or run the other way.

How did COc1ccc(NC(=O)CN2C(=O)COc3ccc(S(=O)(=O)N4CCCCCC4)cc32)cc1 do in these assays?
JMJD2A Tudor inh: 3%; BAZ2B inh: -4%; HP1b binding inh: 42%; Six1-Eya2 blk: -2; G9a inh: 35%

How did Cc1ccc(-n2c(=O)c3cccnc3n2CC(=O)Nc2cccc(C)c2C)cc1 do in these assays?
JMJD2A Tudor inh: -9%; BAZ2B inh: -2%; HP1b binding inh: 34%; G9a inh: inconclusive

How did O=C(CN1CCN(c2ccccn2)CC1)N1c2ccccc2CCc2ccccc21 do in these assays?
JMJD2A Tudor inh: 3.2µM*; BAZ2B inh: 32µM*; CtBP-E1A blk: -3; HP1b binding inh: 18µM*; Six1-Eya2 blk: -2; G9a inh: 8.9µM*

How did Cc1cc(C)c(NS(=O)(=O)c2cccc3cccnc23)c(C)c1 do in these assays?
JMJD2A Tudor inh: -14%; BAZ2B inh: 1%; CtBP-E1A blk: -1; HP1b binding inh: 35%; Six1-Eya2 blk: -7; G9a inh: inconclusive

Results for CC(NS(C)(=O)=O)C(c1cccs1)N1CCN(c2ccccc2)CC1 (centres undefined) ?
JMJD2A Tudor inh: -12%; BAZ2B inh: -6%; CtBP-E1A blk: -4; HP1b binding inh: 16%; Six1-Eya2 blk: 1; G9a inh: 20%[59 µM]

How did C/C(CCN1CCc2nc(-c3ccccc3)c(-c3ccccc3)cc2C1)=N\O[C@@H](C)c1cn([C@H](CO)Cc2ccccc2)nn1 do in these assays?
BAZ2B inh: inconclusive; G9a inh: 45µM*

How did CC(=O)c1cc(-c2ccccc2)n(CC(=O)N2CCC(C)CC2)c1C do in these assays?
JMJD2A Tudor inh: -11%; BAZ2B inh: 50µM*; CtBP-E1A blk: -18; HP1b binding inh: 0%; Six1-Eya2 blk: -24; G9a inh: 21%[59 µM]

Results for CCOCCCn1c(SCc2nc3sc(C(=O)O)c(C)c3c(=O)[nH]2)nnc1-c1ccc(Cl)cc1 ?
JMJD2A Tudor inh: inconclusive; BAZ2B inh: -35%; CtBP-E1A blk: 4; HP1b binding inh: 37%; Six1-Eya2 blk: -9; G9a inh: 20µM*

Results for O=C(Nc1nnc(-c2ccccn2)o1)c1ccc(Br)cc1 ?
JMJD2A Tudor inh: inconclusive; BAZ2B inh: inconclusive; CtBP-E1A blk: inconclusive; HP1b binding inh: 38%; Six1-Eya2 blk: inconclusive; G9a inh: 21%

What do the screens show for `CN1CCN(S(=O)(=O)c2ccc(Nc3ccc(F)cc3)c([N+](=O)[O-])c2)CC1`?
JMJD2A Tudor inh: inconclusive; BAZ2B inh: inconclusive; CtBP-E1A blk: inconclusive; HP1b binding inh: -26%; Six1-Eya2 blk: -21; G9a inh: 56µM*

What do the screens show for `Cc1ccc(N2CC(C(=O)N3CCC(C(=O)Nc4nnc(C(C)C)s4)CC3)CC2=O)cc1` (centres undefined)?
JMJD2A Tudor inh: -4%; BAZ2B inh: 12%; CtBP-E1A blk: -2; HP1b binding inh: -14%; Six1-Eya2 blk: -1; G9a inh: 45µM*

How did COc1cccc(-c2cccc(-c3nc(C(=O)NCCCN4CCOCC4)cc4c3[C@H](CCO)N(S(=O)C(C)(C)C)C4)c2)c1 (some centres undefined) do in these assays?
CtBP-E1A blk: -3; Six1-Eya2 blk: -5

What do the screens show for `CS(=O)(=O)c1cccc(C(=O)OCC(=O)NC(=O)Nc2ccccc2F)c1`?
JMJD2A Tudor inh: -17%; CtBP-E1A blk: 3; HP1b binding inh: 18%[57 µM]; Six1-Eya2 blk: 4

Results for OC(CN1CCCC1)Cn1ccc2ccccc21 (centres undefined) ?
JMJD2A Tudor inh: 20µM*; BAZ2B inh: 50µM*; HP1b binding inh: 23%; Six1-Eya2 blk: -2; G9a inh: 14µM*

How did CCCCCNC(=O)CCn1c(=O)[nH]c2ccccc2c1=O do in these assays?
JMJD2A Tudor inh: -7%; BAZ2B inh: -5%; HP1b binding inh: 8%; G9a inh: 3%[59 µM]

What do the screens show for `CCN(CC)CCN(CC(=O)N(C1CCCCC1)C1CCCCC1)C(=O)c1ccco1`?
JMJD2A Tudor inh: 1.6µM*; BAZ2B inh: 50µM*; CtBP-E1A blk: -1; HP1b binding inh: inconclusive; Six1-Eya2 blk: 16; G9a inh: 45µM*

How did Cc1cccc(OCC(=O)N(Cc2cccs2)C2CCS(=O)(=O)C2)c1C (centres undefined) do in these assays?
JMJD2A Tudor inh: -12%; BAZ2B inh: 13%; CtBP-E1A blk: -3; HP1b binding inh: 24%; Six1-Eya2 blk: 4; G9a inh: 50µM*

What do the screens show for `CCc1ccc[n+](-c2[nH]c(=O)sc2/C=N/N=C(\N)[O-])c1`?
JMJD2A Tudor inh: 6%; BAZ2B inh: -27%; CtBP-E1A blk: 10; HP1b binding inh: 22%; Six1-Eya2 blk: -9; G9a inh: 17%

Results for COc1ccc(-c2ccc(SCC(=O)N3CCCC3)nn2)cc1OC ?
JMJD2A Tudor inh: -1%; BAZ2B inh: 4%; CtBP-E1A blk: 1; HP1b binding inh: 25%; Six1-Eya2 blk: 4; G9a inh: inconclusive

Results for N#CC(C(=O)c1ccco1)c1ccccn1 (centres undefined) ?
JMJD2A Tudor inh: -24%; BAZ2B inh: 4%; CtBP-E1A blk: 5; HP1b binding inh: 17%; Six1-Eya2 blk: -4; G9a inh: 35µM*

Results for CCOc1cc(/C=C(\C#N)C(=O)Nc2cccc(C(=O)O)c2)cc(Br)c1OC(=O)c1ccc(OC)cc1 ?
JMJD2A Tudor inh: 56µM*; BAZ2B inh: 50µM*; CtBP-E1A blk: -12; HP1b binding inh: inconclusive; Six1-Eya2 blk: -10; G9a inh: 56µM*

How did Cc1nc2ccc3nc(NC(=O)c4ccco4)sc3c2s1 do in these assays?
JMJD2A Tudor inh: inconclusive; CtBP-E1A blk: 79; HP1b binding inh: 124%; Six1-Eya2 blk: -15

Results for O=C(c1ccco1)N1CCN(C(=O)c2cccc3c2C(=O)N(C2CCCCC2)C3)CC1 ?
JMJD2A Tudor inh: -4%; BAZ2B inh: -21%; CtBP-E1A blk: 0; HP1b binding inh: 20%; Six1-Eya2 blk: -4; G9a inh: 45µM*

Results for CCCCNC(=O)NNC(=O)COc1cc(C)cc(C)c1 ?
JMJD2A Tudor inh: 0%; BAZ2B inh: 4%; CtBP-E1A blk: 6; HP1b binding inh: 35%; Six1-Eya2 blk: 0; G9a inh: -2%[59 µM]
